Test results: PubChem BioAssay (Tox21)
Results filed as inconclusive are left out. Entries that show only a call come without a potency. Active and inactive are the calls of the source. Unless noted, calls follow the shape of the dose curve; as a rule, active = well fitted curve in the direction sought with a large enough effect in the repeat runs; inconclusive = weak or mixed curves; inactive = no such curve, though single readings can be large; an effect the other way counts as inactive or inconclusive.

Experiments:
[1] = biological target: Retinoic acid receptor RXR-alpha (Homo sapiens) (UniProt P19793); assay: qHTS assay to identify small molecule agonists of the RXR signaling pathway (AID 1159527; calls by dose curve; also: nearly all actives have a fitted effect of over 35% in size)
Retinoic acid receptor RXR-alpha (Homo sapiens), sequence (P19793 whole entry, looked up): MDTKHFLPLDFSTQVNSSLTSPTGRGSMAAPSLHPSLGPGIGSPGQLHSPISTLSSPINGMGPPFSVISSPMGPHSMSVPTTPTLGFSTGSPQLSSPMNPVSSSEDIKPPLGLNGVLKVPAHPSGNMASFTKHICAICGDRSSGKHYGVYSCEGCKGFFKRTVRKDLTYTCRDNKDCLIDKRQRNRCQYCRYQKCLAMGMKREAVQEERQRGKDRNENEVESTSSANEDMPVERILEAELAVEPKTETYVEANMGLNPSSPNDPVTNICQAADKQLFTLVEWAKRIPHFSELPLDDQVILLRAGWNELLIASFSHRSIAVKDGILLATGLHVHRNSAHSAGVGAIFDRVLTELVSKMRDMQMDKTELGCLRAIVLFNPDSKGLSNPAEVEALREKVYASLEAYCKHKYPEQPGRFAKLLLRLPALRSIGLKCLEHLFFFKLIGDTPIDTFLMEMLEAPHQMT
In short: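 Cells plated at 2,000/well, rested 5 hr at 37 C, pin-dosed with DMSO compound solutions, incubated 16 hr, then loaded with B/G FRET substrate for 2 hr at RT before dual-emission fluorescence reading.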

[2] = qHTS assay to identify small molecule agonists of the RXR signaling pathway - cell viability counter screen (AID 1159529); also: nearly all actives have a fitted effect of over 50% in size; also: potency is read from the fitted curve at half-maximal effect
In short: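 Steps: seed RXR-alpha-UAS-bla HEK 293T cells in assay medium containing 2% charcoal-stripped FBS; incubate 5 hr; add compounds in DMSO; incubate 16 hr at 37 C; after the bla read, add CellTiter-Glo and read luminescence at 30 min.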

[3] = qHTS assay to identify small molecule antagonists of the retinoid acid receptor (RAR) signaling pathway - cell viability counter screen (AID 1159551); also: nearly all actives have a fitted effect of over 35% in size
In short: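 Following overnight attachment, C3RL4 reporter cells received DMSO-dissolved compounds and then retinol (1 uM final). Six hours later at 37 C, ATP content was measured by CellTiter-Glo luminescence.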

[4] = qHTS assay to identify small molecule antagonists of the retinoic acid receptor (RAR) signaling pathway (AID 1159552; also: nearly all actives have a fitted effect of over 50% in size)
In short: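 Retinol at 1 uM final stimulated RARE-luciferase expression in C3RL4 cells exposed to test compounds for 6 hr at 37 C. Reduced luminescence, read 30 min after detection reagent, indicated pathway antagonism.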

[5] = qHTS assay to identify small molecule agonists of the retinoic acid receptor (RAR) signaling pathway (AID 1159553); conditions: C3RL4 RARE luciferase reporter, agonist, 6 h; activation: at 73.3 µM (top of the series) unless noted
In short: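 Cell line C3RL4, RARE luciferase reporter. Treatment: compounds in DMSO, 6 hr, 37 C, 5% CO2, after overnight plating. Detection: luminescence, 30 min RT after reagent.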

CC(C)N(C(=O)SCC(Cl)=C(Cl)Cl)C(C)C
Potency [1]: inactive
Potency [2]: inactive
Potency [3]: inactive
Potency [4]: inactive
Potency [5]: inactive

C=CCc1ccc(OC)cc1
Potency [1]: inactive
Potency [2]: inactive
Potency [3]: inactive

CCCCN(CC)c1c([N+](=O)[O-])cc(C(F)(F)F)cc1[N+](=O)[O-]
Potency [1]: inactive
Potency [2]: inactive
Potency [3]: inactive
Potency [4]: inactive
Potency [5]: inactive

CCN(N=O)C(N)=O
Potency [1]: inactive
Potency [2]: inactive
Potency [3]: inactive
Potency [4]: inactive
Potency [5]: inactive

CC(C)c1ccc(CO)cc1
Potency [1]: inactive
Potency [2]: inactive
Potency [3]: inactive
Potency [4]: inactive
Potency [5]: inactive

CCCCCCCCOC(=O)c1ccccc1C(=O)OCCCCCCCC
Potency [1]: inactive
Potency [2]: inactive
Potency [3]: inactive
Potency [4]: inactive
Potency [5]: inactive

Brc1ccc(Oc2cc(Br)c(Br)cc2Br)c(Br)c1
Potency [1]: inactive
Potency [2]: 17.4 µM (active)
Potency [3]: inactive
Potency [4]: inactive
Potency [5]: inactive

N#CCCCl
Potency [1]: inactive
Potency [2]: inactive
Potency [3]: inactive
Potency [4]: inactive
Potency [5]: inactive

COP(=O)(OC)OC
Potency [1]: inactive
Potency [2]: inactive
Potency [3]: inactive

CCC(C)(C)c1ccc(O)cc1
Potency [1]: inactive
Potency [2]: inactive
Potency [3]: inactive

Cc1cc(C)cc(C)c1
Potency [1]: inactive
Potency [2]: inactive
Potency [3]: inactive
Potency [4]: inactive
Potency [5]: inactive

Oc1cc(Cl)c(Cl)cc1Cl
Potency [1]: inactive
Potency [2]: inactive
Potency [3]: inactive

O=C(CCl)c1ccccc1
Potency [1]: inactive
Potency [2]: inactive
Potency [3]: inactive
Potency [4]: inactive
Potency [5]: inactive

O=Cc1ccco1
Potency [1]: inactive
Potency [2]: inactive
Potency [3]: inactive
Potency [4]: inactive
Potency [5]: inactive

CC(C)C(=O)OCC(C)(C)C(OC(=O)C(C)C)C(C)C (stereo not given)
Potency [1]: inactive
Potency [2]: inactive
Potency [3]: inactive
Potency [4]: inactive
Potency [5]: inactive

C=CCN(CC=C)C(=O)C(Cl)Cl
Potency [1]: inactive
Potency [2]: inactive
Potency [3]: inactive

CCC(C)c1ccc(O)cc1 (stereo not given)
Potency [1]: inactive
Potency [2]: inactive
Potency [3]: inactive

CC(C)NC(C)C
Potency [1]: inactive
Potency [2]: inactive
Potency [3]: inactive
Potency [4]: inactive
Potency [5]: inactive

O=C(NC(=O)c1c(F)cccc1F)Nc1ccc(Cl)cc1
Potency [1]: inactive
Potency [2]: inactive
Potency [3]: inactive
Potency [4]: inactive

C=CC(=O)OCCO
Potency [1]: inactive
Potency [2]: inactive
Potency [3]: inactive
